LASV entry inh – qHTS for Inhibitors of binding or entry into cells for Lassa Virus | AID 540256, 2011 | Lassa virus pseudotype entry inhibition, cell reporter | 300,000 tested, 1.2% active | Potency, µM (highest dose often 37.9 µM), inactives show at the top dose activity change, negative = inhibition, usual class: inhibitors; calls by dose curve; tested in HEK293 cells; also: nearly all actives have a fitted effect of over 50% in size
Vaccinia mCherry – qHTS for Stage-Specific Inhibitors of Vaccinia Orthopoxvirus: mCherry Reporter Primary qHTS. Vaccinia virus mCherry reporter infection, fluorescence. Potency, µM (highest dose often 36.5 µM), without a hit: at the top dose activity change, negative = inhibition, usual class: inhibitors. 310,000 tested, 0.63% active; calls by dose curve; tested in A549 cells; also: nearly all actives have a fitted effect of over 35% in size
HCV inh – qHTS Assay for Inhibitors of Hepatitis C Virus (HCV). Huh7.5.1 HCVcc-Cre infection, luciferase reporter, 44 h. Potency, µM (titrated, usually from 41.8 µM), for inactives: top-dose activity change, negative = inhibition, most hits filed as inhibitors. 340,000 tested, 3.4% active. AID 651820, 2012; active = well fitted inhibition curve with a large enough effect; inconclusive = small, poorly fitted or top-dose-only effect, or another doubt; inactive = no such curve, though single readings can be large or run the other way
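Whole-lifecycle infectious HCVcc-Cre system; cells 1,000/well, compound then virus (~0.5 moi) added 4 h after plating, 44 h culture. Luciferase read 15 sec following 15 min substrate incubation, room temp.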
VACV Venus inh – qHTS for Stage-Specific Inhibitors of Vaccinia Orthopoxvirus: Venus Reporter Primary qHTS. Vaccinia virus Venus reporter expression, fluorescence. Potency, µM (highest dose often 36.5 µM), inactives show at the top dose activity change, negative = inhibition, usual class: inhibitors. 330,000 tested, 0.46% active; calls by dose curve; tested in A549 cells; also: nearly all actives have a fitted effect of over 30% in size
MARV entry inh – qHTS for inhibitors of binding or entry into cells for Marburg Virus; Marburg virus pseudotyped entry inhibition, cell reporter; Potency, µM (doses to about 37.8 µM), for the others: top-dose activity change, negative = inhibition, hits mostly inhibitors; 300,000 tested, 1.8% active; AID 540276, 2011; calls by dose curve; tested in HEK293 cells
The depositor's hits bear a star; i = inactive; u = inconclusive; x = not tested or not shown; ! = repeats disagree; [ ] = remark or other dose. Most compounds without a hit are left out; they make up all but 4.6% or so of the library. % is scaled to controls: 0 for no effect and ±100 for the full control effect; potency is read from the fitted curve at half-maximal effect.

SMILES	LASV entry inh	Vaccinia mCherry	HCV inh	VACV Venus inh	MARV entry inh
Cc1ccc2nc(NC(=O)c3ccccn3)sc2c1	x	22µM*	u	u	u
O=C(Nc1ccccc1)c1cccn(Cc2ccccc2)c1=O	u	i	10µM*	-9%	u
CN(Cc1ccccc1)C(=O)COC(=O)c1cc(NS(=O)(=O)c2cccs2)ccc1O	-25%	x	10µM*	x	-14%
O=c1oc2ccccc2cc1-c1cn2ccccc2n1	1.8µM*	-7%	u	u	u
CCc1nn(CC(=O)NC(C)C)c(=O)c2cc3cc(F)ccc3n12	x	-3%	x	1%	u
Cc1cccc(CSc2nc3ccccc3c(=O)n2C)c1	x	x	22µM*	x	x
COc1ccc(O)c(/C=N/NC(=O)c2cccc(N3CCCC3=O)c2)c1	u	2.5µM*	u	-16%	u
O=C(NC(=S)Nc1ccccc1O)c1cncc(Br)c1	-23%	14µM*	-6%	u	-5%
O=C1NCCc2c1[nH]c1ccccc21	9%	-14%	-20%	-16%	-14%
N#Cc1cc(C(=O)c2cc(Br)ccc2O)cn(C2CCCCC2)c1=O	u	x	11µM*	x	u
CC1(c2ccc3ccccc3c2)NC(=O)N(CC(=O)N2CCN(Cc3ccc(C#N)cc3)CC2)C1=O (centres undefined)	u	u	1.3µM*	u	0.56µM*
C[C@@H]1CN(Cc2ccc3c(c2)CN(Cc2cn[nH]c2-c2ccccc2)CCO3)C[C@H](C)O1	x	-14%	x	-5%	x
COc1cc(N(C)C)c(OC)cc1/C=C1\C=Cc2ccccc21	x	-15%	x	-5%	x
COc1ccc(NC(=O)c2c(NCc3sccc3C)sc3c2CCCC3)c(OC)c1	u	-10%	x	-16%	x
COc1ccc(O)c(CN2CCCC(C(=O)c3ccccc3SC)C2)c1 (centres undefined)	-6%	i	11µM*	-5%	u
CCCN1C(=O)/C(=C/c2ccncc2)SC1=S	0%	-13%	2%	-5%	17%
COc1cccc(-c2ccc(NC(=O)C3CCCN(Cc4cnn(C)c4)C3)cc2)c1 (centres undefined)	x	x	13µM*	x	x
COc1ccc(Nc2ncnc3scc(-c4ccc(OC)cc4)c23)cc1	u	u	6.3µM*	-29%	7.3µM*
CC(=O)Oc1c(I)cc(I)cc1C(=O)Nc1ccc(Cl)cc1	13µM*	10µM*	u	u	u
COC(=O)c1c(NC(=O)COC(=O)Cn2cnc3ccccc32)sc(C)c1C	3%	-12%	u	-17%	10%[46.1 µM]
COc1ccc2o/c(=N\O)c(C(=O)Nc3ccc(C)cc3)cc2c1	x	-17%	10µM*	u	x
CC(C)C(=O)NC(c1ccco1)c1ccc2cccnc2c1O (centres undefined)	u	x	4µM*	u	u
Cc1c(C(=O)N2CCC(C(=O)Nc3ccc(F)c(Cl)c3)CC2)sc2nc[nH]c(=O)c12	1%[46.1 µM]	i	x	0%	x
C=C1C(=O)[C@]23C[C@H]1CC[C@H]2[C@]1(C)[C@@H](O)CC[C@@](C)(C(=O)O)[C@H]1C[C@@H]3O	x	u	x	-29%	x
COc1cc(-c2nc(-c3ccccc3)c(-c3cc([N+](=O)[O-])ccc3C)[nH]2)cc(OC)c1OC	u	x	13µM*	u	u
SMILES	LASV entry inh	Vaccinia mCherry	HCV inh	VACV Venus inh	MARV entry inh
Cc1cc(Nc2ccc(C)c(C)c2)c2ccccc2n1	-3%[46.1 µM]	u	u	-6%	3.2µM*
Cn1cc(/C=N/NC(N)=S)c2ccccc21	10%[46.1 µM]	u	12%	u	u
Cc1nc2ccccc2c(=O)n1/N=C/c1ccc(C(C)C)cc1	x	x	25µM*	x	x
COc1ccc(-c2ccc(-c3noc(C(C)C)n3)c(OC)n2)cc1	u	x	1.6µM*	-14%	-12%
Cc1cccc(CSC(=N)N)c1	-26%	i	6%	-17%	u
Cc1ccc(N2C(N)=C(C#N)C(c3ccsc3)C3=C2CC(C)(C)CC3=O)cc1 (centres undefined)	u	-23%[1.46 µM]	13µM*	-23%	u
COc1cc(=O)n2c(c1C(=O)NCc1ccc3c(c1)OCO3)CCN(C(=O)c1cccc(F)c1)CC2	x	-6%	x	0%	x
COc1ccc(Oc2c(Cl)cnn(-c3ccc(C)cc3)c2=O)cc1	u	x	u	-3%	10µM*
CN1CCN(Cc2nc3ccccc3c(=O)n2Cc2nc(-c3ccccc3F)cs2)CC1	-20%	-14%	u	-9%	u
O=C(NC1CC1)C1CCN(S(=O)(=O)c2ccc(Cl)c([N+](=O)[O-])c2)CC1	x	x	13µM*	x	x
COc1ccc(OC)c(-c2noc(N3CCN(c4ccc(C(C)=O)cc4)CC3)n2)c1	7%[46.1 µM]	-10%	x	-13%	x
O=C(CN1C(=O)C(c2ccc(F)cc2)=NC12CCCCCC2)Nc1ccc(F)c(Cl)c1	5%[46.1 µM]	i	x	-16%	16%[46.1 µM]
CCOC(=O)CSc1nc2cc(C(=O)N3CCC(C(N)=O)CC3)ccc2c(=O)n1C1CCCCC1	-29%	-14%	10%	-6%	u
CC(C)C[C@@H]1COc2cccc(N3CCCC3)c2S(=O)(=O)N1	23%[46.1 µM]	x	x	x	x
O=C1c2cccc3cccc(c23)C(=O)N1CCO	x	-14%	x	1%	x
CN1CCc2c(c3c(n2C)CCN(C)C3c2ccc(F)cc2)C1c1ccc(F)cc1 (centres undefined)	-1%	-11%	0%	-5%	-14%
CCN1CCN(S(=O)(=O)c2ccc(Cl)c(C(=O)Nc3ccccc3N3CCCC3)c2)CC1	-10%	-5%	5%	-11%	-3%
CCCCCCCCCCCCCCCCCCN(CCCCCCCCCCCCCCCCCC)c1ccc(C=O)cc1	x	-14%	x	-10%	x
CC(C)C[C@@H]1NC(=O)[C@H](C(C)C)NC(=O)c2cc([N+](=O)[O-])cc(I)c2NCC[C@@H](C(N)=O)NC1=O	2%	0%	-5%	-4%	-7%
Cc1ccc(CSCC(=O)N/N=C/c2ccc(OCC(=O)Nc3ccc(C)cc3)cc2)cc1	u	-19%	4%	-12%	-12%
Cc1cc(N/N=C/c2cccc(Cl)c2)nc(NCc2ccccc2)n1	u	u	13µM*	u	18µM*
C=CCCC1(C(=O)c2ccccc2)C(=O)C(CC=C(C)C)=C(OC)C(CC=C(C)C)(CCC=C(C)C)C1=O (centres undefined)	u	x	x	x	-1%[14.2 µM]
CCCCOC(OCCCC)[C@H](O)CSc1ccc2ccccc2c1	x	x	x	x	-28%[14.2 µM]
CCOC(=O)c1sc(N(Cc2ccccc2)C(=O)COC(=O)c2ccc(O)cc2)nc1C	2.1µM*	i	u	u	u
Cc1csc(SCc2nnc(-c3ccccc3Br)o2)n1	-25%	2%	-9%	-4%	-13%
SMILES	LASV entry inh	Vaccinia mCherry	HCV inh	VACV Venus inh	MARV entry inh
S=c1[nH]nc(-c2cc(-c3ccccc3)n[nH]2)n1/N=C/c1ccccc1	x	i[7.34 µM]	16%	-13%[7.34 µM]	x
CC(=O)N1CCN([C@@H]2c3cccc4cccc(c34)[C@H]2NS(=O)(=O)c2ccccc2)CC1	x	x	x	x	-7%
COc1ccc(C(=O)C2CCCN(S(=O)(=O)c3ccc(C(C)=O)cc3)C2)c(C)c1 (centres undefined)	x	x	10µM*	x	x
C[C@@H](C(=O)NC1CCCC1)N1C(=O)N2CCc3c([nH]c4ccccc34)[C@@]2(C)C1=O	x	-12%	10µM*	-13%	x
N#CC1(NC(=O)COC(=O)c2nc(Cl)ccc2Cl)CCCCC1	-4%	-8%	17%	4%	9%
O=C(COc1ccccc1C(=O)Nc1ccccc1)NC1CCCCC1	x	i	x	-16%	x
CN(CCCNC(=O)c1cc2c(=O)n(C)c3ccccc3c2s1)Cc1ccccc1	12%[46.1 µM]	-28%	x	-22%	u
Cc1ccc(-c2cc(C(=O)N3CCCCCC3)no2)cc1	u	i	6%	-7%	u

Screening results (PubChem BioAssay)
